DRD3 antagonist – qHTS of D3 Dopamine Receptor Antagonist: qHTS; D(3) dopamine receptor (Homo sapiens), P35462; D3R cells, DiscoveRx beta-arrestin luminescence, antagonist mode; stronger effect = lower value; max response, negative = inhibition, %; 2.5% of 360,000 active; in the data active = max response below about -50%; inconclusive = no clear call, values can overlap the other calls
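Cells expressing the human receptor were seeded at 1500 cells/well, incubated overnight at 37 degrees C in 5% CO2, then exposed to library compounds with dopamine controls for 90 minutes at 37 degrees C before luminescent detection.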
DRD3 agonist – qHTS of D3 Dopamine Receptor Agonist: qHTS; D(3) dopamine receptor (Homo sapiens), P35462; D3R DiscoveRx beta-arrestin cells, luminescence, 90 min; max activation, %; 0.58% of 410,000 active; AID 652048, 2013; in the data active = max activation above about 30%
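Agonist-mode cell screen: cells plated at 1500/well and incubated overnight at 37 °C, then exposed to library compounds for 90 min at 37 °C. Detection reagent was added for 30–60 min at room temperature, and luminescence was read.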
D1 antag – Antagonist of Human D 1 Dopamine Receptor: qHTS. D(1A) dopamine receptor (Homo sapiens), P21728. HEK293 TREx D1 cells, calcium flux, dopamine EC80; stronger effect = lower value. activity change, negative = inhibition, % at 10 µM. 3.2% of 360,000 active; in the data active = activity change below about -30%
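Tetracycline-induced HEK293 T-REx cells with force-coupled D1 receptor were loaded with a no-wash calcium dye. Compound was added after a 10 s baseline and read kinetically for 180 s; EC80 dopamine was then added and calcium flux followed another 180 s.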
D1 ag – Allosteric Agonists of the Human D1 Dopamine Receptor: qHTS. HEK293 T-REx D1 cells, calcium flux, agonist mode. 1% of 360,000 active. activation, % at 2 µM. D(1A) dopamine receptor (Homo sapiens), P21728; in the data active = activation above about 30%
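Agonism was scored from calcium flux recorded over 180 s (1 read/s) after pintool compound addition, following a 10-cycle baseline. Cells were inducible force-coupled HEK293 TREx D1, plated overnight at 30 C and loaded with no-wash calcium dye.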
D1 potentiator – Potentiators of Human D1 Dopamine Receptor: qHTS; D(1A) dopamine receptor (Homo sapiens), P21728; HEK293 TREx D1 cells, calcium flux, dopamine EC20 potentiation; potentiation, % at 10 µM; 0.036% of 360,000 active; AID 504651, 2011; in the data active = potentiation above about 30%
ERG-DNA inh – qHTS for Small Molecule Inhibitors of the ERG Ets/DNA interaction; Transcriptional regulator ERG (Homo sapiens), P11308; fluorescence polarization, His-ERG Ets domain / labelled DNA; Potency, µM (series often up to 76.9 µM), most hits filed as inhibitors; 0.028% of 370,000 active; AID 624246, 2012; active = well fitted inhibition curve with a large enough effect in the polarisation, with a control signal flat; inconclusive = small, poorly fitted or top-dose-only effect, or effect the other way, or a change in a side signal; inactive = no such curve, though single readings can be large or run the other way; the % refers to the polarisation;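 also: polarization taken with two DNA probes labelled with fluorescein and Texas red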
Target sequence (P11308 whole entry, looked up, the tested form may be a part): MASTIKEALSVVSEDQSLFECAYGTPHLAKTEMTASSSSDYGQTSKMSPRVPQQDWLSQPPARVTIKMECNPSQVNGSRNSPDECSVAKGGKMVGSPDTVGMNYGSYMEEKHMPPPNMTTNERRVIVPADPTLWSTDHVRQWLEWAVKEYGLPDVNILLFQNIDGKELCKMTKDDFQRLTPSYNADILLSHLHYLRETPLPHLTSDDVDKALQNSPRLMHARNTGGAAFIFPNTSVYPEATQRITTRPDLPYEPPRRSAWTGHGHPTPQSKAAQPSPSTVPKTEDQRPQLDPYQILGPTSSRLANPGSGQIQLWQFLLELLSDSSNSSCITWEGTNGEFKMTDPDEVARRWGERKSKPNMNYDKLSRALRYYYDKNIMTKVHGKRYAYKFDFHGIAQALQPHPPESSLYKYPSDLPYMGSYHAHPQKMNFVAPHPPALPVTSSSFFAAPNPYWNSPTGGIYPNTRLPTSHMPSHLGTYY
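His-tagged ERG Ets domain (1 uM in the protein solution; 300mM KCl, 50mM Tris-HCl, 1mM EDTA, 1mM DTT, pH 7.5) received compound, then a probe mix of 5 nM fluorescein-DNA and 100nM Texas-615-DNA. Fluorescence polarization was read for both dyes.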
Numbers stand for hits. The list is not random: actives were taken first. Their share in the collection is about 6.1%.

For N#CCCNCC1(c2ccccc2)CCCC1 the results were DRD3 antagonist -54, DRD3 agonist inactive, D1 antag inactive, D1 ag inactive, D1 potentiator inactive and ERG-DNA inh inactive.
Screening O=C(COc1ccc(Br)cc1)NNC(=S)NCc1ccccc1 returned DRD3 antagonist -67.6, DRD3 agonist inactive, D1 antag inactive, D1 ag inactive, D1 potentiator inactive and ERG-DNA inh inactive.
For CCOC(=O)c1ccc(NC(=O)c2sc3ccccc3c2Cl)cc1 the results were DRD3 agonist inactive, D1 antag inactive, D1 ag inactive, D1 potentiator inactive and ERG-DNA inh inactive.
For CC(=O)c1c(C)[nH]c(C2=NNC(=NC(C)(C)C)SC2)c1C the results were DRD3 antagonist inactive, DRD3 agonist inactive, D1 antag -33, D1 ag inactive, D1 potentiator inactive and ERG-DNA inh inactive.
For Cc1[nH]c2ccccc2c1/C=N/NC(=O)c1cccc([N+](=O)[O-])c1 the results were DRD3 antagonist inactive, DRD3 agonist inactive, D1 antag inactive, D1 ag inactive, D1 potentiator inactive and ERG-DNA inh inactive.
Screening OC(COc1ccccc1)CN1CCN(c2ccccc2)CC1 (stereo not given) returned DRD3 antagonist -70.9, DRD3 agonist inactive and ERG-DNA inh inactive.
`N#C/C(=C\c1ccc(Cl)cc1)C(=O)NCC1CCCO1` (stereo not given) gave DRD3 agonist inactive, D1 antag inactive, D1 ag inactive, D1 potentiator inactive and ERG-DNA inh inactive.
Cc1ccc(/C=N/NC(=O)c2nnn(-c3nonc3N)c2CSc2ccccc2)cc1 was read as DRD3 antagonist inactive, DRD3 agonist inactive, D1 antag inactive, D1 ag inactive, D1 potentiator inactive and ERG-DNA inh inactive.
CCOC(=O)N1CCN(C(=O)COc2cccc3c2CCN(Cc2ccccc2F)C3=O)CC1 was read as DRD3 antagonist inactive, DRD3 agonist inactive, D1 antag -31, D1 ag inactive, D1 potentiator inactive and ERG-DNA inh inactive.
For CCOC(=O)CN(C(=O)CNC(=O)c1cccs1)C(C(=O)NC1CCCCC1)c1cccs1 (stereo not given) the results were DRD3 antagonist inactive, DRD3 agonist inactive, D1 antag inactive, D1 ag inactive, D1 potentiator inactive and ERG-DNA inh inactive.
For O=C(O)c1c(Cl)c(Cl)c(Cl)c(Cl)c1C(=O)N1CCCCCC1 the results were DRD3 antagonist inactive, DRD3 agonist inactive, D1 antag inactive, D1 ag inactive, D1 potentiator inactive and ERG-DNA inh inactive.
For Cc1ccc2nc(/C(C#N)=C/c3ccc(-c4ccc(F)cc4F)o3)[nH]c2c1 the results were DRD3 agonist inactive, D1 antag inactive, D1 ag 219, D1 potentiator inactive and ERG-DNA inh inactive.
`CC(O)(c1ccc(F)c(F)c1)c1nc(-c2ccc(F)c(Cl)c2)cs1` (stereo not given) gave DRD3 antagonist inactive and DRD3 agonist inactive.
Screening N#CC1=C2SCC(O)(c3ccccc3)N2C(=O)CC1c1cccs1 (stereo not given) returned DRD3 antagonist inactive, DRD3 agonist inactive, D1 antag inactive, D1 ag 63, D1 potentiator inactive and ERG-DNA inh inactive.
`CCOC(=O)c1cc(-c2nnc(SCC(=O)Nc3ccc(F)cc3)o2)c(C)nc1C` gave DRD3 antagonist inactive, DRD3 agonist inactive, D1 antag inactive, D1 ag inactive, D1 potentiator inactive and ERG-DNA inh inactive.
Screening CC(=O)c1cccc(S(=O)(=O)N2CCN(c3nc4cc(C)cc(C)c4cc3C#N)CC2)c1 returned DRD3 antagonist inactive, DRD3 agonist inactive, D1 antag inactive, D1 ag inactive, D1 potentiator inactive and ERG-DNA inh inactive.
